The entries come from a sample that favours hits as a whole.
ClpP mod: qHTS Assay for Activators of ClpP | ATP-dependent Clp protease proteolytic subunit (Bacillus subtilis (strain 168)), P80244 | purified B. subtilis ClpP, FRET peptide cleavage, 20 min | Potency, µM (series often up to 57.5 µM), inactives show at the highest dose activity change, negative = active | actives 1.9% (n = 340,000) | AID 651965, 2013; active = well fitted falling curve with a large enough effect; inconclusive = small, poorly fitted or top-dose-only effect; inactive = no such curve, though single readings can be large or run the other way; note: potency is the fitted concentration of half-maximal effect; the source files actives as falling curves though it sought activators and does not explain the sign; nearly all actives have a fitted effect of over 65% in size
Target sequence (P80244 whole entry, looked up): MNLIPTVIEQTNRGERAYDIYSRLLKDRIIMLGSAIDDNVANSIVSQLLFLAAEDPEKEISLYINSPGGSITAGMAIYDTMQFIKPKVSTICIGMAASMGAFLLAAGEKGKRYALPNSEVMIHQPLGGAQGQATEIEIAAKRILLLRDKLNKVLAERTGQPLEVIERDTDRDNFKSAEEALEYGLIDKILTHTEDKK
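Buffer: 100 mM Tris/HCl pH8, 100 mM KCl, 0.05% low protease BSA, 2.5% glycerol, 0.01% Tween-20. ClpP 10 microg/mL final; 20 min RT; delta FRET normalized to ADEP and DMSO controls.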
RGS4 inhibitor: Inhibitors of Regulator of G Protein Signaling (RGS) 4: qHTS; actives 0.039% (n = 390,000); Potency, µM (doses to about 114 µM), for inactives: at the top dose activity change, negative = inhibition, usual class: inhibitors; Transcreener GDP fluorescence polarization, RGS4-accelerated GTP hydrolysis; note: potency is the fitted concentration of half-maximal effect; % is set by controls: 0 for no effect and ±100 for the full control effect; nearly all actives have a fitted effect of over 75% in size
Target sequence (P49798 whole entry, looked up): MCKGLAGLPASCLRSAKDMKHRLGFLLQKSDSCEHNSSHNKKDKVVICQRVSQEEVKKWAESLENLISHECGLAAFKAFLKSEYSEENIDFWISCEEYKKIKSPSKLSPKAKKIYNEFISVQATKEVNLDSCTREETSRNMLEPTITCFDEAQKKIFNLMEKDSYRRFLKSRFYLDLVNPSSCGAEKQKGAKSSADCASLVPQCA
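MLSMR compounds (23 nl, pin-transferred) preincubated 10 min at room temperature with a 500nM (2x) first reagent, then RGS4 at 900nM (2x) plus Transcreener GDP mix added; fluorescence polarization (620/688 nm) read before and after 90 min at 30 °C.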
Mito fusion act: qHTS Assay for Small Molecule Inhibitors of Mitochondrial Division or Activators of Mitochondrial Fusion; actives 0.23% (n = 320,000); Potency, µM (series often up to 46.1 µM), inactives show at the top dose growth rescue (activation), actives largely listed as activators; AID 485298, 2010; S. cerevisiae fusion-defective mutant growth rescue, CellTiterGlo 48 h; note: potency is the fitted concentration of half-maximal effect; % of control where 0% means no effect; nearly all actives have a fitted effect of over 45% in size
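Growth-rescue viability read-out: after 48 h at the non-permissive 37C in glycerol/ethanol YPEG, yeast mitochondrial fusion mutants are measured by CellTiterGlo luminescence; compounds (23 nl pinned per well) restoring growth score as division inhibitors or fusion activators.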
LDHA block: qHTS assay for inhibitors of human lactate dehydrogenase | L-lactate dehydrogenase A chain (Homo sapiens), P00338 | purified LDHA, NADH/diaphorase-resazurin fluorescence; hits give low values | activity change, % (values are at about 110 or 230 µM) | actives 0.15% (n = 480,000) | AID 1347041, 2019; in the data active = activity change below about -30%; inconclusive = mostly about -25% to -30%;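 note: plate controls were DMSO wells for no effect and wells without enzyme for full effect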
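Human LDH5 at 2 nM final in Tris HCl pH 7.4 with 0.06 mM NADH and 0.2 mM pyruvate, reacted 5 minutes at room temperature. Remaining NADH coupled via diaphorase/resazurin; resorufin fluorescence read at 0 and 20 minutes, normalized to enzyme-free and DMSO wells.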
IDH1 R132H inh: qHTS for Inhibitors of mutant isocitrate dehydrogenase 1 (IDH1): qHTS. AID 602179, 2012. actives 0.093% (n = 390,000). Potency, µM (doses to about 76.6 µM), for the others: top-dose activity change, negative = inhibition, hits mostly inhibitors. IDH1-R132H enzyme, NADPH consumption, diaphorase/resazurin fluorescence. Isocitrate dehydrogenase [NADP] cytoplasmic (Homo sapiens), O75874; note: potency is the fitted concentration of half-maximal effect; % is set by controls: 0 for no effect and ±100 for the full control effect; nearly all actives have a fitted effect of over 65% in size
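IDH1-R132H (0.5 ug/mL dispensed) in pH 7.5 Tris buffer was preincubated 30 min with compound, then given a substrate mix of 0.016 mM NADPH and 2 mM alpha-KG for 80 min at room temperature; remaining NADPH was read by diaphorase/resazurin fluorescence.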
ASM inhibitor: Inhibitors of Secretory Acid Sphingomyelinase (S-ASM): qHTS; Sphingomyelin phosphodiesterase (Homo sapiens), P17405; placental ASM, HMU-PC fluorogenic substrate, 60 min; Potency, µM (top dose mostly 57.5 µM), inactives show top-dose activity change, negative = inhibition, usual class: inhibitors; actives 0.006% (n = 340,000); note: potency is the fitted concentration of half-maximal effect
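Steps: dispense placental human ASM, pin compound, wait 10 min at room temperature, add HMU-PC0 substrate at 9 uM final, incubate 60 min at 37 °C, add stop solution raising pH to 10, read fluorescence.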
* marks the source's active call; other numbers are inactive results; ? = inconclusive; · = no result shown; ! = not active in a repeat; [ ] = dose if it differs, or a comment. Unless noted, calls come from the whole dose curve; as a rule, active = well fitted curve in the direction sought with a large enough effect; inconclusive = small, poorly fitted or top-dose-only effect, or another doubt; inactive = no such curve, though single readings can be large; an effect the other way counts as inactive or inconclusive.

SMILES	ClpP mod	RGS4 inhibitor	Mito fusion act	LDHA block	IDH1 R132H inh	ASM inhibitor
CC(NC(=O)c1cccc(S(=O)(=O)N2CCN(Cc3ccccc3)CC2)c1)c1ccccc1Cl (stereo not given)	-1%	-133%	·	0	6%	-2%
COc1cc2c(-c3ccccc3O)nc3c(c(C)nn3-c3ccccc3)c2cc1OC	-29%	-2%	0%	1	30%	39%
CCCc1c(C(=O)OCC)[nH]c2c1C(=O)CC(c1ccc(OCC)cc1)C2 (stereo not given)	·	·	·	-5	·	·
CCN1CCN(CCCNC(=O)c2cn(CCOC)c(=O)c3c2c2ccccc2n3C)CC1	3.2µM*	1%	0%	4	1%	22%
O=C(O)C/C(=C/c1ccc(C(=O)O)cc1)c1nc2ccccc2s1	·	·	·	0	·	·
COC(=O)c1ccccc1NC(=O)Nc1ccc(C)cn1	·	9%	-3%	-5	-4%	12%
COc1cc2[nH]c(=O)n(CCC(=O)NCCC(C)C)c(=O)c2cc1OC	20µM*	5%	-3%	-4	0%	5%
CCOC(=O)N/N=C1\CCc2ccccc21	32µM*	11%	0%	-2	8%	5%
CCCNC(=O)NCc1cccn1Cc1cc(C)ccc1C	·	·	·	-5	·	·
Cc1ccc(C(CNc2oc(C(C)(C)C)nc2C#N)N2CCOCC2)cc1 (stereo not given)	·	·	·	-12	·	·
O=c1oc(-c2ccc(F)cc2)nn1CC(O)COc1ccc2ccccc2c1 (stereo not given)	·	·	·	-30*	·	·
Cc1ccc(-c2cc(C(=O)NCc3ccccn3)c3ccccc3n2)cc1C	32µM*	-24%	7%	4	0%	-2%
COc1ccc(NC(=O)c2nn(C)c(=O)c3ccccc23)cc1S(=O)(=O)N(C)C	·	·	·	5	·	·
COc1ccc2[nH]c(=O)c(CN(Cc3ccc4c(c3)OCO4)C(C)=O)cc2c1	-19%	-2%	0%	0	0%	24%
Cc1cc(=O)oc2cc(OC(C)C(=O)O)c(Cl)cc12 (stereo not given)	28µM*	12%	-3%	4	1%	64%
COc1ccccc1-c1nnc(NC(=O)C(C)C)s1	32µM*	29%	-3%	-4	7%	0%
O=C(N/N=C\c1ccc(O)c([N+](=O)[O-])c1)c1ccccc1-n1cccc1	-3%	12%	-1%	1	4%	-2%
Nc1ccc(-c2nc3c(Cl)c(N)ccc3[nH]2)cc1	28µM*	-24%	-2%	0	4%	112%
CC1=C(c2ccc(F)cc2)[N+](=O)C(C)(C)N1[O-]	·	3%	13µM*	3	3%	0%
Cc1ccc(-c2n[nH]c3c2C(c2cccc(O)c2)N(c2ccc(C(=O)O)cc2)C3=O)cc1 (stereo not given)	-1%	-25%	1%	-3	7%	20%
Cc1c(C)c2c(OCC(=O)NCC(=O)NCC(=O)O)cc3c(c2oc1=O)CCC(C)(C)O3	·	-51%[56.9 µM]	2%	-5	15%	98%
O=C(O)c1cnc(-c2ccccc2)nc1Sc1ccccc1	-1%	3%[56.9 µM]	3%	-40*	-4%	21%

From PubChem BioAssay
